Experimental data taken from PubChem BioAssay AID1159580 (chemical genetic matrix, 2015).
About 2,000 (36%) of roughly 5,500 compounds were called active. Another 18% or so got no clear call; they are omitted. Cut-off read from the data, not from the text of the source: active = normalized growth mostly below about 0.91 (no sharp cut-off); inconclusive = no clear call, values can overlap the other calls; inactive = mostly above about 0.92. The list shows a part of the results.

Assay: chemical genetic growth profiling, strain panel (AID 1159580);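 note: tested at 20 µM; growth read once vehicle control cultures reached saturation at 30 °C; 1 = growth at the plate median or of vehicle wells; lower values mean less growth of the strain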
Details: growth OD

Measured: normalized growth

CC(C)N1C(=O)c2ccccc2NS1(=O)=O
inactive: S. cerevisiae deletion strains, locus YKL009W, strain mrt4, active compounds read low 1.01 | S. cerevisiae deletion strains, locus YKL068W, active compounds read low 0.994 | S. cerevisiae deletion strains, locus YKL085W, strain MDH1 (second series), active compounds read low 0.997 | S. cerevisiae deletion strains, locus YKL085W, strain MDH1, active compounds read low 0.997 | S. cerevisiae deletion strains, locus YKL160W, strain elf1, active compounds read low 0.974 | S. cerevisiae deletion strains, locus YKL190W, strain CNB1, active compounds read low 0.998 | S. cerevisiae deletion strains, locus YKR001C, strain vps1, active compounds read low 1.01 | S. cerevisiae deletion strains, locus YKR026C, strain gcn3, active compounds read low 0.972 | S. cerevisiae deletion strains, locus YKR091W, strain srl3, active compounds read low 0.958 | S. cerevisiae deletion strains, locus YLL001W, strain dnm1, active compounds read low 0.937 | S. cerevisiae deletion strains, locus YLL026W, active compounds read low 0.971 | S. cerevisiae deletion strains, locus YLL041C, strain sdh2, active compounds read low 0.958 | S. cerevisiae deletion strains, locus YLR027C, strain aat2, active compounds read low 0.964 | S. cerevisiae deletion strains, locus YLR039C, strain RIC1, active compounds read low 1.03 | S. cerevisiae deletion strains, locus YLR058C, strain SHM2, active compounds read low 1 | S. cerevisiae deletion strains, locus YLR102C, strain apc9, active compounds read low 1 | S. cerevisiae deletion strains, locus YLR113W, strain HOG1, active compounds read low 0.964 | S. cerevisiae deletion strains, locus YLR221C, strain rsa3, active compounds read low 0.994 | S. cerevisiae deletion strains, locus YLR258W, strain gsy2, active compounds read low 0.98 | S. cerevisiae deletion strains, locus YLR262C, strain YPT6 (second series), active compounds read low 0.983 | S. cerevisiae deletion strains, locus YLR262C, strain YPT6, active compounds read low 1.02 | S. cerevisiae deletion strains, locus YLR268W, strain sec22, active compounds read low 1.01 | S. cerevisiae deletion strains, locus YLR320W, strain mms22, active compounds read low 1.01 | S. cerevisiae deletion strains, locus YLR330W, strain CHS5, active compounds read low 0.994 | S. cerevisiae deletion strains, locus YLR342W, strain FKS1 (second series), active compounds read low 1 | S. cerevisiae deletion strains, locus YLR342W, strain FKS1, active compounds read low 0.98 | S. cerevisiae deletion strains, locus YLR357W, strain rsc2, active compounds read low 0.978 | S. cerevisiae deletion strains, locus YLR370C, strain arc18, active compounds read low 0.973 | S. cerevisiae deletion strains, locus YLR371W, strain rom2, active compounds read low 1 | S. cerevisiae deletion strains, locus YLR384C, strain iki3, active compounds read low 0.974 | S. cerevisiae deletion strains, locus YLR418C, strain cdc73, active compounds read low 1.02 | S. cerevisiae deletion strains, locus YML016C, strain PPZ1, active compounds read low 0.997 | S. cerevisiae deletion strains, locus YML032C, strain rad52, active compounds read low 1.01 | S. cerevisiae deletion strains, locus YML120C, strain ndi1, active compounds read low 0.956 | S. cerevisiae deletion strains, locus YML124C, strain tub3, active compounds read low 1 | S. cerevisiae deletion strains, locus YMR058W, strain fet3, active compounds read low 0.968 | S. cerevisiae deletion strains, locus YMR078C, strain ctf18, active compounds read low 0.998 | S. cerevisiae deletion strains, locus YMR125W, strain sto1, active compounds read low 0.933 | S. cerevisiae deletion strains, locus YMR129W, active compounds read low 0.964 | S. cerevisiae deletion strains, locus YMR205C, strain PFK2, active compounds read low 0.961 | S. cerevisiae deletion strains, locus YMR223W, strain ubp8, active compounds read low 1 | S. cerevisiae deletion strains, locus YMR231W, strain pep5, active compounds read low 0.974 | S. cerevisiae deletion strains, locus YMR263W, strain SAP30, active compounds read low 1.01 | S. cerevisiae deletion strains, locus YMR307W, strain GAS1, active compounds read low 1.03 | S. cerevisiae deletion strains, locus YNL067W, strain RPL9B, active compounds read low 0.995 | S. cerevisiae deletion strains, locus YNL071W, strain lat1, active compounds read low 0.98 | S. cerevisiae deletion strains, locus YNL128W, strain TEP1, active compounds read low 1.01 | S. cerevisiae deletion strains, locus YNL153C, strain GIM3, active compounds read low 0.994 | S. cerevisiae deletion strains, locus YNL183C, strain NPR1, active compounds read low 0.973 | S. cerevisiae deletion strains, locus YNL209W, strain ssb2, active compounds read low 0.963 | S. cerevisiae deletion strains, locus YNL233W, strain BNI4, active compounds read low 0.997 | S. cerevisiae deletion strains, locus YNL248C, strain rpa49, active compounds read low 0.99 | S. cerevisiae deletion strains, locus YNL250W, strain rad50, active compounds read low 0.997 | S. cerevisiae deletion strains, locus YNL271C, strain bni1, active compounds read low 0.998 | S. cerevisiae deletion strains, locus YNL298W, strain CLA4, active compounds read low 1.01 | S. cerevisiae deletion strains, locus YNL307C, strain MCK1, active compounds read low 1.01 | S. cerevisiae deletion strains, locus YNL322C, strain KRE1 (second series), active compounds read low 0.951 | S. cerevisiae deletion strains, locus YNL322C, strain KRE1, active compounds read low 1 | S. cerevisiae deletion strains, locus YNR049C, strain mso1, active compounds read low 0.952 | S. cerevisiae deletion strains, locus YNR052C, strain pop2, active compounds read low 0.996 | S. cerevisiae deletion strains, locus YOL006C, strain TOP1, active compounds read low 1.06 | S. cerevisiae deletion strains, locus YOL012C, strain htz1 1.04 | S. cerevisiae deletion strains, locus YOL147C, strain pex11, active compounds read low 0.997 | S. cerevisiae deletion strains, locus YOR001W, strain rrp6, active compounds read low 0.967 | S. cerevisiae deletion strains, locus YOR061W, strain CKA2, active compounds read low 0.998 | S. cerevisiae deletion strains, locus YOR069W, strain VPS5, active compounds read low 0.989 | S. cerevisiae deletion strains, locus YOR070C, strain gyp1, active compounds read low 0.983 | S. cerevisiae deletion strains, locus YOR080W, strain dia2, active compounds read low 0.98 | S. cerevisiae deletion strains, locus YOR083W, strain WHI5, active compounds read low 0.964 | S. cerevisiae deletion strains, locus YOR106W, strain vam3, active compounds read low 0.966 | S. cerevisiae deletion strains, locus YOR136W, strain idh2, active compounds read low 1 | S. cerevisiae deletion strains, locus YOR144C, strain elg1, active compounds read low 0.999 | S. cerevisiae deletion strains, locus YOR184W, strain ser1, active compounds read low 1.01 | S. cerevisiae deletion strains, locus YOR231W, strain MKK1, active compounds read low 0.998 | S. cerevisiae deletion strains, locus YOR265W, strain rbl2, active compounds read low 0.973 | S. cerevisiae deletion strains, locus YOR270C, strain vph1, active compounds read low 0.97 | S. cerevisiae deletion strains, locus YOR290C, strain snf2, active compounds read low 0.96 | S. cerevisiae deletion strains, locus YOR316C, strain cot1, active compounds read low 1.01 | S. cerevisiae deletion strains, locus YPL051W, strain arl3, active compounds read low 0.981 | S. cerevisiae deletion strains, locus YPL055C, strain LGE1, active compounds read low 1.02 | S. cerevisiae deletion strains, locus YPL078C, strain atp4, active compounds read low 0.961 | S. cerevisiae deletion strains, locus YPL106C, strain sse1, active compounds read low 0.971 | S. cerevisiae deletion strains, locus YPL240C, strain hsp82, active compounds read low 0.968 | S. cerevisiae deletion strains, locus YPL241C, strain CIN2, active compounds read low 0.999 | S. cerevisiae deletion strains, locus YPL256C, strain CLN2, active compounds read low 0.987 | S. cerevisiae deletion strains, locus YPR119W, strain clb2, active compounds read low 0.99 | S. cerevisiae deletion strains, locus YPR141C, strain kar3, active compounds read low 1.01 | S. cerevisiae deletion strains, locus YPR163C, strain tif3, active compounds read low 1 | S. cerevisiae deletion strains, locus YPR167C, strain met16, active compounds read low 0.996 | S. cerevisiae deletion strains, strain wtn01, active compounds read low 1.01 | S. cerevisiae strains, strain wild type, active compounds read low 0.997
